Entries with a potency or affinity are not part of this list.
Legend:
[1] = tested on: Staphylococcus aureus; details: Concentration 32 ug.mL-1; ASSAY_TEST Inhibition of Bacterial Growth; detection method Absorption (OD600); MEDIA CAMHB; plate type 384well; NBS; CORNING #3640; time 18 hr
[2] = tested on: Escherichia coli; details: Concentration 32 ug.mL-1; ASSAY_TEST Inhibition of Bacterial Growth; detection method Absorption (OD600); MEDIA CAMHB; plate type 384well; NBS; CORNING #3640; time 18 hr

| Compound | Inhibition [1] | Inhibition [2] |
| --- | --- | --- |
| N#CC1(Br)C(=NBr)Oc2ccc3ccccc3c2C1c1ccc([N+](=O)[O-])cc1 (centres undefined) | 17.16% | -19.01% |
| COc1ccccc1[C@H]1c2c(ccc3ccccc23)O/C(=N\Br)[C@@]1(Br)C#N | 33.19% | 14.2% |
| CC1Cc2c(Cl)nc3nc4c(c(N)c3c2NC1=O)CCCC4 (centres undefined) | 46.7% | -7.98% |
| CC(C)(C)OC(=O)Nc1ncccc1Br | 38.27% | -5.45% |
| CCOC(=O)c1cc2c(N)c3c(nc2nc1C)CCCC3 | 8.67% | -8.78% |
| O=C(N/N=C/Cc1ccccc1)c1cc2ccccc2[nH]1 | 10.17% | 9.88% |
| Cc1nc(NCc2ccccc2)c2cnn(-c3ccccc3)c2n1 | 7.38% | 5.64% |
| N#CC1=C(N)NC(=O)CC1c1ccccc1 (centres undefined) | 34.44% | 4.14% |
| CN1C/C(=C\Cl)n2c1c(C#N)cc(C#N)c2=O | 23.22% | -15.97% |
| C#CCN(C)Cc1cc2cc(OCCCC3CCN(Cc4ccc(C#N)cc4)CC3)ccc2n1C | 8.98% | -18.18% |
| CC(=O)CC(=O)N1[C@@H]2C[C@H]3CCC2(CS1(=O)=O)C3(C)C | 27.16% | 7.75% |
| CCOC(=O)c1c(C)nc(NC2CCN(Cc3ccccc3)CC2)c(C#N)c1-c1ccccc1 | 43.62% | -5.95% |
| CC1=NC(=Cc2ccc([N+](=O)[O-])cc2)C(=O)O1 | 3.5% | -3.97% |
| N#Cc1c(N)nc2c(c1-c1ccccc1)CN(Cc1ccccc1)CC2 | 12.81% | 10.61% |
| COc1ccc2cc(C3C4=C(CC(C)(C)CC4=O)Oc4nc5c(c(N)c43)CCC5)c(Cl)nc2c1 (centres undefined) | 18.17% | 11.31% |
| N#Cc1cc2c(N)c3c(nc2nc1Cl)CCCC3 | 35.71% | -0.19% |
| O=C(O)/C(=C\c1ccccc1)NC(=O)c1ccccc1 | 14.68% | 10.16% |
| O=C1OC(c2ccccc2)=NC12CC2c1ccc([N+](=O)[O-])cc1 (centres undefined) | 9.12% | 5.57% |
| CNC(=O)c1cc2cc(OC)ccc2[nH]1 | 5.66% | -0.98% |

| Compound | Inhibition [1] | Inhibition [2] |
| --- | --- | --- |
| CC(=O)Nc1nc(Cl)c(C#N)c(-c2ccccc2)c1C#N | 21.15% | -6.98% |
| O=C(N/N=C/Cc1ccccc1)c1cc2ccccc2n1Cc1ccccc1 | 8.78% | 7.44% |
| N#CC1(Br)C(=NBr)Oc2c(ccc3ccccc23)C1c1ccc([N+](=O)[O-])cc1 (centres undefined) | 36.89% | -19.6% |
| Cl.Cl.Cn1c(CNc2ccccc2)cc2cc(OCCCC3CCN(Cc4ccccc4)CC3)ccc21 | 21.22% | -8.49% |
| C#CCN(C)c1nc(N(C)CC#C)c(C#N)cc1C#N | 20.85% | -13.82% |
| Nc1c2c(nc3c1C(c1ccc([N+](=O)[O-])cc1)c1c(ccc4ccccc14)O3)CCCC2 (centres undefined) | 18.24% | 7.89% |
| COc1cc(CCC(N)=O)ccc1O | 8.5% | 5.11% |
| N#Cc1cc2c(N)c3c(nc2nc1Cl)CCN(Cc1ccccc1)C3 | 31.61% | -4.39% |
| C=CCNc1nc(N)c(C#N)cc1C#N | 40.4% | -12.52% |
| CCCC(=O)NCc1c(-c2ccc(Cl)cc2)nc2ccccn12 | 11.89% | 8.99% |
| O=C(Cc1c[nH]c2ccccc12)N/N=C/c1ccco1 | 4.9% | -3.66% |
| CCOC(=O)/C(C#N)=C\c1ccc(C)cc1 | 28.15% | 15.07% |
| COC(=O)C(NC(=O)c1ccccc1)=C(C)c1ccccc1 | 11.03% | 2.63% |
| Cc1ccc2nc(Cl)c(/C=N/OCc3ccccc3)cc2c1 | 31.42% | 20.1% |
| CCOC(=O)C1=C(C)Oc2nc3c(c(N)c2C1c1ccc(O)c(OC)c1)CCC3 (centres undefined) | -3.09% | -6.01% |
| COc1ccc2c(c1)cc(CO)n2C | 3.66% | 11.03% |
| Cn1c(C(=O)O)cc2cc(OCCCC3CCN(Cc4ccccc4)CC3)ccc21 | 27.49% | -8.76% |
| CCOC(=O)C1=C(C)OC(N)=C(C#N)C1c1ccccc1OC (centres undefined) | 23.12% | -9.51% |

Reference: ChEMBL document CHEMBL4513135, “CO-ADD screening of IQOG CSIS (Spain) compounds”
